# The supplement of paper PMC12067093, “Discovery and optimisation of a covalent ligand for TRIM25 and its application to targeted protein ubiquitination” (Chemical Science, 2025)
# About 21,000 targets were measured; listed, in parts, are those with the largest changes and a random draw of the rest.
# Compound: Cc1cc(ccc1-c1ccccc1)C(=O)N1CCCN(CC1)C(=O)CCl [compound 10]
# Experiment: probe-labelled cysteine peptide fold change vs DMSO (competition) (log2 fold change); higher = less target engagement (more negative = stronger competition)
# Details: THP-1, incubation time: 4 h
# 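Also: competitive profiling in live THP-1 cells: cysteine peptides tagged with an iodoacetamide desthiobiotin (IA-DTB) probe, intensity after compound treatment relative to DMSO-treated cells.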
# Chain of UniProt Q5VV52 (Q5VV52 whole entry, looked up): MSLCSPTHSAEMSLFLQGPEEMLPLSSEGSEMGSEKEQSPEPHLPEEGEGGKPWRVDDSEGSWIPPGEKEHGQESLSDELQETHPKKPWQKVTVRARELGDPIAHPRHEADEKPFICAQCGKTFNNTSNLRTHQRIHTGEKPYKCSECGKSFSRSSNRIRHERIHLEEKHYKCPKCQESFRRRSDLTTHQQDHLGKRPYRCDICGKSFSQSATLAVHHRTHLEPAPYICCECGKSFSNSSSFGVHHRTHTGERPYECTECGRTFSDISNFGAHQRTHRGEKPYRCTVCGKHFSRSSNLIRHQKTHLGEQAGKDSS
# Chain of UniProt Q96KM6 (Q96KM6 whole entry, looked up): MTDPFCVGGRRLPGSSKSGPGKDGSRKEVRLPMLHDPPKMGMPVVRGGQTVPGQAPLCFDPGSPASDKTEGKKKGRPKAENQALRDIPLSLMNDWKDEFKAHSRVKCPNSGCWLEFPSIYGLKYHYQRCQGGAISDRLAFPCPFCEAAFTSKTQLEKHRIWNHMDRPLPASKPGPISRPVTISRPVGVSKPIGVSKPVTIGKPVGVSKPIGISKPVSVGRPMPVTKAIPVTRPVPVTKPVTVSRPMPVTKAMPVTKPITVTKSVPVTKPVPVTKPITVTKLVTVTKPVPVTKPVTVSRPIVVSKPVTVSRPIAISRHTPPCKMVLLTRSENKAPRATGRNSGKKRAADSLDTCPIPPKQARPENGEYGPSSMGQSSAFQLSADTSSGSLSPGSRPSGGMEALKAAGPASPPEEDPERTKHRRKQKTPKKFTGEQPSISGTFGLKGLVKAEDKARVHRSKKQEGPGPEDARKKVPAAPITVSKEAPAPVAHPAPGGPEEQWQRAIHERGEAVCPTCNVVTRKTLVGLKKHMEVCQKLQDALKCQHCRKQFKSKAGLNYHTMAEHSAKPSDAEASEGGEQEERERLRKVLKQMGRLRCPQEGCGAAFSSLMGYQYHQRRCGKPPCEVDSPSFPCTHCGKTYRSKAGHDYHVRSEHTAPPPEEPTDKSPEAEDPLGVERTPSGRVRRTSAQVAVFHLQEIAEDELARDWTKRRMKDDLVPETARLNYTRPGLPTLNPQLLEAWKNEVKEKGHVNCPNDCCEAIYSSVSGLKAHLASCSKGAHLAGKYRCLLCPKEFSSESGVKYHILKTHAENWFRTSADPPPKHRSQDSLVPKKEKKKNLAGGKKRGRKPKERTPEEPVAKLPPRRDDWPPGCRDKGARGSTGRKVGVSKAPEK
# Chain of UniProt Q12768 (Q12768 whole entry, looked up): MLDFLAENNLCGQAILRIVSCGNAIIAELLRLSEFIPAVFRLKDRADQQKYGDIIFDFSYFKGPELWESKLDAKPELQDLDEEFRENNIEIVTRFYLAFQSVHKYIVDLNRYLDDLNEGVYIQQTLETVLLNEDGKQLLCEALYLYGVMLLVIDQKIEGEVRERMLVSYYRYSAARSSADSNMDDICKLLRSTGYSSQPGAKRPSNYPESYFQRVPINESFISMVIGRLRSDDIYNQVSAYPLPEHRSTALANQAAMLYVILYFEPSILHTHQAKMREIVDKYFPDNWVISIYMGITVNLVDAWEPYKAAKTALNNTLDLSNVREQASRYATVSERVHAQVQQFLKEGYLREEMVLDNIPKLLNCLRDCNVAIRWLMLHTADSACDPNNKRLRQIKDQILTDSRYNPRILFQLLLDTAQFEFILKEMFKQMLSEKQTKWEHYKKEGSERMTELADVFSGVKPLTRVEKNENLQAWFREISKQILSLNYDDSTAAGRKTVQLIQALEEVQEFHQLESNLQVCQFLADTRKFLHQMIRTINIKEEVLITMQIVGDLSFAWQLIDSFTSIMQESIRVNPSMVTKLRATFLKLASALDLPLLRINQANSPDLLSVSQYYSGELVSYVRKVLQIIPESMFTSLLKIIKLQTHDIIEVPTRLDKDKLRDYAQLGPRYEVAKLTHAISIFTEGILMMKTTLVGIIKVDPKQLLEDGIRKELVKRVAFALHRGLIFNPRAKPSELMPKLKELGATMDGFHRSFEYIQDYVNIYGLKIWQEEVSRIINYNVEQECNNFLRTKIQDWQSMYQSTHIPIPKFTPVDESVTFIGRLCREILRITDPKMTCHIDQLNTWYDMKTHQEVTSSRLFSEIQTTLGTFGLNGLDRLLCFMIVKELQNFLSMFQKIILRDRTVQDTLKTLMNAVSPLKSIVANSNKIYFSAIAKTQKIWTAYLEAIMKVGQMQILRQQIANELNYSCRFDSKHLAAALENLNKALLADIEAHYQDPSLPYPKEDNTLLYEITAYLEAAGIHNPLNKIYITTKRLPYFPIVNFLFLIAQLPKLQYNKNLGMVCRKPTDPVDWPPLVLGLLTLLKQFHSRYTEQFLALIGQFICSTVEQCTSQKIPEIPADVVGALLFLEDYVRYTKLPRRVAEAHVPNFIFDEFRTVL
# Chain of UniProt Q6DD87 (Q6DD87 whole entry, looked up): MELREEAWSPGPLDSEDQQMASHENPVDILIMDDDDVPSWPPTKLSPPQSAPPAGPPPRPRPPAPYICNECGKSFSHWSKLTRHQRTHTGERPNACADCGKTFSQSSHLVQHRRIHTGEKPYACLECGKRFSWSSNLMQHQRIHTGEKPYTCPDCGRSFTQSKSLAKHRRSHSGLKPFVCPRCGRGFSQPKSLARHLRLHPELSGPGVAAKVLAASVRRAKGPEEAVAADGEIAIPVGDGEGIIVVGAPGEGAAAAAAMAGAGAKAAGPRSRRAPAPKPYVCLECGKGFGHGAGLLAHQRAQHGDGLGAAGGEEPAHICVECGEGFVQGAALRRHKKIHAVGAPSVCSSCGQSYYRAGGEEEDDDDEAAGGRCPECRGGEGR
# Chain of UniProt Q8TF39 (Q8TF39 whole entry): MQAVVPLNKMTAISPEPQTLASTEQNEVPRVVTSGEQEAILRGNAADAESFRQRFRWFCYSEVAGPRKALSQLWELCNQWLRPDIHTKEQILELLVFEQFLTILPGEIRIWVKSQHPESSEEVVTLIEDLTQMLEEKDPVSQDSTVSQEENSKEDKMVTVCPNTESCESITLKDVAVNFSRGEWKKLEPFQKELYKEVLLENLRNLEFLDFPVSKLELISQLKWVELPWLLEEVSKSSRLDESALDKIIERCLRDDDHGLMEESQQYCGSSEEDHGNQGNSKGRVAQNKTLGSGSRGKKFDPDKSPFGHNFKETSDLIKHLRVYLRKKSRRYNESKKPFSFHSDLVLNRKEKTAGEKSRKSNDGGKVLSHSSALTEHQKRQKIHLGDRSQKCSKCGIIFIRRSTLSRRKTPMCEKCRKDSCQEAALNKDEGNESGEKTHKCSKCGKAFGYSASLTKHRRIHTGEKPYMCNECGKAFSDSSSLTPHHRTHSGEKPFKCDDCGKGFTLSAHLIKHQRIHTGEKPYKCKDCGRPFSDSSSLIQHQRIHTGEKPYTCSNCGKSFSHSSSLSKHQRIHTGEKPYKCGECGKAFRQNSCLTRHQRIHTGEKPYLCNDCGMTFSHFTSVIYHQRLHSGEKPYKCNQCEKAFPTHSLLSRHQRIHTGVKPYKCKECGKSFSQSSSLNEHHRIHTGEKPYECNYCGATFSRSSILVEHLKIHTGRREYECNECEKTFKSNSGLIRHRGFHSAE
# Chain of UniProt Q5VZL5 (Q5VZL5 whole entry, looked up): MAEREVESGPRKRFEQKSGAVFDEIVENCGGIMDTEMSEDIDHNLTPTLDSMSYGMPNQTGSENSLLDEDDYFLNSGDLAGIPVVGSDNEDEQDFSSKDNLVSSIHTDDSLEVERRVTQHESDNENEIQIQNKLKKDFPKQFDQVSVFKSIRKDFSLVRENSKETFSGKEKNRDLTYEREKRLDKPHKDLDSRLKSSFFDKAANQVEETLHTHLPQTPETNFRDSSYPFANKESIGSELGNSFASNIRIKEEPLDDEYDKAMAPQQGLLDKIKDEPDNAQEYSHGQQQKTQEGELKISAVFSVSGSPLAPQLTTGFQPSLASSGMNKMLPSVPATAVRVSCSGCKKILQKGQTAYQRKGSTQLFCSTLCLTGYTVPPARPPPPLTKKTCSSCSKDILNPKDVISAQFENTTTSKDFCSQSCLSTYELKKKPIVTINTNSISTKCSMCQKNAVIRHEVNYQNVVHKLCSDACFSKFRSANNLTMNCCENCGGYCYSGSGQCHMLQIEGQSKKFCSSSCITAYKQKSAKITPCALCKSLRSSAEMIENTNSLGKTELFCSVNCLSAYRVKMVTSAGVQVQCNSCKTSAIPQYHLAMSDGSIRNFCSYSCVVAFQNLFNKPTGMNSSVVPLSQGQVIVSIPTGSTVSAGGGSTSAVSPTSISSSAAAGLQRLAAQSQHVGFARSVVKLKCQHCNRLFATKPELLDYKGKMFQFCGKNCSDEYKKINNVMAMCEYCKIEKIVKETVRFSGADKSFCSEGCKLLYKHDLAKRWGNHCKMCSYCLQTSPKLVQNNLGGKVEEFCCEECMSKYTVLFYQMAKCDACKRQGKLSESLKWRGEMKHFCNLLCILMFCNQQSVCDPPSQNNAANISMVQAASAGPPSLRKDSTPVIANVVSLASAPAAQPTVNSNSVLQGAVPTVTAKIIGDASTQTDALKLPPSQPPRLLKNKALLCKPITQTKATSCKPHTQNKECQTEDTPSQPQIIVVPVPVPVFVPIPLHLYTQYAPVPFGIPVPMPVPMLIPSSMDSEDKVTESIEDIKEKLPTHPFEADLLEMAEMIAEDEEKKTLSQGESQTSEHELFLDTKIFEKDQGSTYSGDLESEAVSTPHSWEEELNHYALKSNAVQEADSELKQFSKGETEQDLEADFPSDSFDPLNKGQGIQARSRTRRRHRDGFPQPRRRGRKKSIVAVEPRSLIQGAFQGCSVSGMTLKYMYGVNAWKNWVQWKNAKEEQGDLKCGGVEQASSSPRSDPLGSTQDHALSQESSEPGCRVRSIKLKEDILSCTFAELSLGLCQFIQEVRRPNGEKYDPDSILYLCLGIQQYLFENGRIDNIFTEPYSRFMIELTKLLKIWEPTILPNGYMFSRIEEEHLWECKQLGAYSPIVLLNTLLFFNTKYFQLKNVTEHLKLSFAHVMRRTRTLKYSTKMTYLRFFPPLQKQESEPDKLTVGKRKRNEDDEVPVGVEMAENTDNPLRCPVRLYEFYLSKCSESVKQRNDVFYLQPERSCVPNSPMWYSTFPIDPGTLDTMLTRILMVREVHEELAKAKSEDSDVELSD
Target,probe-labelled cysteine peptide fold change (10 µM),probe-labelled cysteine peptide fold change (50 µM)
XXYLT1_Q8NBI6_386_IYHGNCNTPIPED (UniProt Q8NBI6),-0.00561,-0.0309
ZNHIT3_Q15649_30_VPYCSVVCFR (UniProt Q15649),-0.0726,-1.11
ZNF512_Q96ME7_540_NNEELVVSASCK (UniProt Q96ME7),0.0455,0.0373
WDHD1_O75717_285_GYAICGLAWHPTCGR (UniProt O75717),-0.0417,-0.0589
WDR55_Q9H6Y2_5_TCEERPAEDGSDEEDPDSMEAPTR (UniProt Q9H6Y2),-0.668,-1.19
WDR5_P61964_205_IWDTASGQCLK (UniProt P61964),0.16,0.0228
ZZEF1_O43149_728_DTEESVCGATLLLR (UniProt O43149),-0.0306,-0.17
YY1AP1_Q9H869_689_AHMNVDIACAVADGENAFQGLEPK (UniProt Q9H869),-0.0161,0.141
WRN_Q14191_1367_HGPDSGLQPSCDVNK (UniProt Q14191),-0.126,-0.11
WDR6_Q9NNW5_830_LACHVMHLSSHR (UniProt Q9NNW5),0.144,0.0864
ZNF598_Q86UK7_867_VCPTCQQVLAHGDASSHQALHAAR (UniProt Q86UK7),0.228,0.187
ZNF330_Q9Y3S2_120+122_CLSTHACACPLTDAECVECER (UniProt Q9Y3S2),0.16,-0.138
ZC3H12A_Q5D1E8_374_RPSPSSQSSSLLTESEQCSLDGK (UniProt Q5D1E8),-0.349,-0.484
ZMYM4_Q5VZL5_1499_SCVPNSPMWYSTFPIDPGTLDTMLTR (UniProt Q5VZL5),-0.668,-0.33
WDR41_Q9HAD4_291_SNDISIHHFTCDEENVFAAVGR (UniProt Q9HAD4),0.135,0.418
ZBTB14_O43829_391_PFVCGSCTK (UniProt O43829),0.104,-0.263

Target,probe-labelled cysteine peptide fold change (10 µM),probe-labelled cysteine peptide fold change (50 µM)
WNK1_Q9H4A3_1135_VVECQLETHNRK (UniProt Q9H4A3),0.208,0.14
ZW10_O43264_650_LGIVWQDVLPVNIYCK (UniProt O43264),0.139,0.206
ZNF691_Q5VV52_176_CQESFR (UniProt Q5VV52),-0.0275,-0.0396
ZNF483_Q8TF39_392_IHLGDRSQKCSK (UniProt Q8TF39),-0.0771,-0.64
WDFY4_Q6ZS81_2226_TEDFVSCIENYR (UniProt Q6ZS81),-0.17,-0.159
ZNF787_Q6DD87_350_IHAVGAPSVCSSCGQSYYR (UniProt Q6DD87),-0.238,-0.311
ZNHIT6_Q9NWK9_171_FVGQCIK (UniProt Q9NWK9),-0.528,-0.0997
WASHC5_Q12768_385_WLMLHTADSACDPNNKR (UniProt Q12768),-2.11,-2.63
ZNF451_Q9Y4E5_476_TWFCECNQR (UniProt Q9Y4E5),0.0139,0.0709
ZMYND11_Q15326_126_CLSDEFR (UniProt Q15326),-0.00978,0.0128
ZNF512B_Q96KM6_6_TDPFCVGGR (UniProt Q96KM6),-0.0569,0.0733
ZC3HAV1_Q7Z2W4_7_ADPEVCCFITK (UniProt Q7Z2W4),0.158,0.175
WDFY4_Q6ZS81_2352_EAEGEPDEVGVDCTQLTFFPALHESLHSEDFLELCR (UniProt Q6ZS81),-0.125,-0.598
ZC3HAV1_Q7Z2W4_513_VDDHDSEEICLDHLCK (UniProt Q7Z2W4),0.0207,-0.396
WDR47_O94967_672_GSIYCVAWSPCGQLLATGSNDK (UniProt O94967),-0.439,-1.25
